Measurements reported in PubChem BioAssay (Tox21).
Inconclusive results are not listed. Entries that show only a call come without a potency. Some structures have more than one record in an assay (separate samples or runs), and their calls can disagree. Activity calls are given as the source filed them. Calls come from the whole dose curve; as a rule, active = well fitted curve in the direction sought with a large enough effect in the repeat runs; inconclusive = weak or mixed curves; inactive = no such curve, though single readings can be large; an effect the other way counts as inactive or inconclusive.

Test: qHTS assay to identify small molecule HDAC inhibitors - cell viability counter screen (AID 1259365); note: nearly all actives have a fitted effect of over 50% in size
Conditions: HCT-116 viability, CellTiter-Glo ATP luminescence, 2 h; series mostly up to 92.4 µM; activity change, negative = cytotoxicity: at the top concentration
Procedure, shortened: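 HCT-116 wild-type, overnight attachment; 2hr drug exposure, 37C; CellTiter-Glo luminescent ATP readout after 30min RT.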

Row | SMILES | outcome
1 | c1ccc(OP(Oc2ccccc2)Oc2ccccc2)cc1 | inactive
2 | COC(=O)c1ccccc1N | inactive
3 | CCOP(=S)(OCC)Oc1cnc2ccccc2n1 | inactive
4 | CCCN(CCC)N=O | inactive
5 | CN(N=O)c1ccccc1 | inactive
6 | CC(C)OC(=O)Nc1cccc(Cl)c1 | inactive
7 | CCCCOC(=O)c1ccccc1C(=O)OCCCC | inactive
8 | CCCCN(CCCC)SN(C)C(=O)Oc1cccc2c1OC(C)(C)C2 | inactive
9 | CC(NC(C)(C)C)C(=O)c1cccc(Cl)c1 (stereo not given) | inactive
10 | CC(C)(C)C(O)(CCc1ccc(Cl)cc1)Cn1cncn1 (stereo not given) | inactive
11 | CC(C)C#N | inactive
12 | Cc1cc(Cl)ccc1O | inactive
13 | O=S(=O)(c1ccc(O)cc1)c1ccc(O)cc1 | inactive
14 | Cc1ccc([N+](=O)[O-])cc1C | inactive
15 | C1CN2CCN1CC2 | inactive
16 | CC(C)(Cl)Cl | inactive
17 | CC(C)(C)OOC(=O)c1ccccc1 | inactive
18 | CCc1cccc(C)c1N(C(=O)CCl)C(C)COC (stereo not given) | inactive
19 | c1ccc2c(c1)Oc1ccccc1O2 | inactive

Row | SMILES | outcome
20 | O=[N+]([O-])c1ccc(Oc2ccc(Cl)cc2Cl)cc1 | inactive
21 | CCC[N+](=O)[O-] | inactive
22 | Nc1c(Cl)c(Cl)nc(C(=O)O)c1Cl | inactive
23 | CC(=O)C=C(C)C | inactive
24 | C#CC(C)(C)NC(=O)c1cc(Cl)cc(Cl)c1 | inactive
25 | CN(C)CCO | inactive
26 | OC(O)C(Cl)(Cl)Cl | inactive
27 | CC1C=[C-]C=C1.[C-]#[O+].[C-]#[O+].[C-]#[O+].[Mn] | inactive
28 | CCN(CC)c1ccccc1 | inactive
29 | CCC(C)(CC)c1cc(NC(=O)c2c(OC)cccc2OC)on1 | inactive
30 | CCC12COCN1COC2 | inactive
31 | CC(C)NC(=O)N1CC(=O)N(c2cc(Cl)cc(Cl)c2)C1=O | inactive
32 | C1CC2OC2CC1C1CO1 (stereo not given) | inactive
33 | CC(C#N)CCC#N (stereo not given) | inactive
34 | Nc1ccccc1C(=O)O | inactive
35 | CCOP(=S)(OCC)SCCSCC | inactive
36 | [O-][Cl+2]([O-])O | inactive
37 | Clc1cccc(Cl)c1Cl | inactive

Test: qHTS assay to identify small molecule agonists of the sonic hedgehog signaling (Shh) pathway - cell viability counter screen (AID 1259366); note: nearly all actives have a fitted effect of over 50% in size; note: potency is the fitted concentration of half-maximal effect
Conditions: NIH/3T3 Gli1-Luc viability, CellTiter-Fluor, 24 h; series mostly up to 92.4 µM; viability change, negative = cytotoxic: at the top concentration
Procedure, shortened: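 Compounds in DMSO were pin-transferred onto 3T3 Gli1-Luc cells that had settled 4hr; plates then stood 24hr at 37C and 5% CO2. One hour before the end, CellTiter-Fluor was added and fluorescence recorded.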

Row | SMILES | Potency
38 | c1ccc(OP(Oc2ccccc2)Oc2ccccc2)cc1 | inactive
39 | COC(=O)c1ccccc1N | inactive
40 | CCOP(=S)(OCC)Oc1cnc2ccccc2n1 | inactive
41 | CCCN(CCC)N=O | inactive
42 | CN(N=O)c1ccccc1 | inactive
43 | CC(C)OC(=O)Nc1cccc(Cl)c1 | inactive
44 | CCCCOC(=O)c1ccccc1C(=O)OCCCC | inactive
45 | CCCCN(CCCC)SN(C)C(=O)Oc1cccc2c1OC(C)(C)C2 | inactive
46 | CC(NC(C)(C)C)C(=O)c1cccc(Cl)c1 (stereo not given) | inactive
47 | CC(C)(C)C(O)(CCc1ccc(Cl)cc1)Cn1cncn1 (stereo not given) | inactive
48 | CC(C)C#N | inactive
49 | Cc1cc(Cl)ccc1O | inactive
50 | O=S(=O)(c1ccc(O)cc1)c1ccc(O)cc1 | inactive
51 | Cc1ccc([N+](=O)[O-])cc1C | inactive
52 | C1CN2CCN1CC2 | inactive
53 | CC(C)(Cl)Cl | inactive
54 | CC(C)(C)OOC(=O)c1ccccc1 | inactive
55 | CCc1cccc(C)c1N(C(=O)CCl)C(C)COC (stereo not given) | inactive
56 | c1ccc2c(c1)Oc1ccccc1O2 | inactive

Row | SMILES | Potency
57 | O=[N+]([O-])c1ccc(Oc2ccc(Cl)cc2Cl)cc1 | inactive
58 | CCC[N+](=O)[O-] | inactive
59 | Nc1c(Cl)c(Cl)nc(C(=O)O)c1Cl | inactive
60 | CC(=O)C=C(C)C | inactive
61 | C#CC(C)(C)NC(=O)c1cc(Cl)cc(Cl)c1 | inactive
62 | CN(C)CCO | inactive
63 | OC(O)C(Cl)(Cl)Cl | inactive
64 | CC1C=[C-]C=C1.[C-]#[O+].[C-]#[O+].[C-]#[O+].[Mn] | inactive
65 | CCN(CC)c1ccccc1 | inactive
66 | CCC(C)(CC)c1cc(NC(=O)c2c(OC)cccc2OC)on1 | inactive
67 | CCC12COCN1COC2 | inactive
68 | CC(C)NC(=O)N1CC(=O)N(c2cc(Cl)cc(Cl)c2)C1=O | 48.6 µM (active) and inactive
69 | C1CC2OC2CC1C1CO1 (stereo not given) | inactive
70 | CC(C#N)CCC#N (stereo not given) | inactive
71 | Nc1ccccc1C(=O)O | inactive
72 | CCOP(=S)(OCC)SCCSCC | inactive
73 | [O-][Cl+2]([O-])O | inactive
74 | Clc1cccc(Cl)c1Cl | inactive

Test: qHTS assay to identify small molecule antagonists of the sonic hedgehog signaling (Shh) pathway - cell viability counter screen (AID 1259367); note: nearly all actives have a fitted effect of over 55% in size
Conditions: NIH/3T3 Gli1-Luc viability, CellTiter-Fluor, 24 h; series mostly up to 92.4 µM; viability change, negative = cytotoxic: at the top concentration
Procedure, shortened: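 NIH/3T3-derived Gli1-Luc reporter cells (2,000 per well) rested 4 hr at 37 C, then received DMSO compounds plus conditioned medium. After 23 hr of treatment, CellTiter-Fluor was added for 1 hr at 37C and fluorescence read.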

Row | SMILES | Potency | viability change, negative = cytotoxic
75 | COC(=O)c1ccccc1N | inactive | 
76 | CCCN(CCC)N=O | inactive | 
77 | CN(N=O)c1ccccc1 | inactive | 
78 | CCCCN(CCCC)SN(C)C(=O)Oc1cccc2c1OC(C)(C)C2 | inactive | 
79 | CC(NC(C)(C)C)C(=O)c1cccc(Cl)c1 (stereo not given) | inactive | 
80 | CC(C)C#N | inactive | 
81 | Cc1cc(Cl)ccc1O | inactive | 
82 | O=S(=O)(c1ccc(O)cc1)c1ccc(O)cc1 | inactive | 
83 | Cc1ccc([N+](=O)[O-])cc1C | inactive | 
84 | C1CN2CCN1CC2 | inactive | 
85 | CC(C)(Cl)Cl | inactive | 
86 | CC(C)(C)OOC(=O)c1ccccc1 | inactive | 
87 | CCc1cccc(C)c1N(C(=O)CCl)C(C)COC (stereo not given) | inactive | 
88 | c1ccc2c(c1)Oc1ccccc1O2 | inactive | 
89 | O=[N+]([O-])c1ccc(Oc2ccc(Cl)cc2Cl)cc1 |  | -2.36% (inactive)
90 | CCC[N+](=O)[O-] | inactive | 
91 | Nc1c(Cl)c(Cl)nc(C(=O)O)c1Cl | inactive | 
92 | CN(C)CCO | inactive | 
93 | OC(O)C(Cl)(Cl)Cl | inactive | 
94 | CC1C=[C-]C=C1.[C-]#[O+].[C-]#[O+].[C-]#[O+].[Mn] | inactive | 
95 | CCC(C)(CC)c1cc(NC(=O)c2c(OC)cccc2OC)on1 | inactive | 
96 | CCC12COCN1COC2 | inactive | 
97 | C1CC2OC2CC1C1CO1 (stereo not given) | inactive | 
98 | CC(C#N)CCC#N (stereo not given) | inactive | 
99 | Nc1ccccc1C(=O)O | inactive | 
100 | CCOP(=S)(OCC)SCCSCC | inactive | 
